Data from PubChem BioAssay (EPA / NIEHS).
Values joined by “and” are separate entries in the source; they are usually repeats but may differ in a detail not shown here. Identical values can stand only once. Results filed as inconclusive are left out. The source holds several records for some structures; these can differ, active in one and inactive in another. Active and inactive are the calls of the source. How the source made its calls: active means hit-call score of the fitted dose curve at least 0.9, where 1 is the maximum; inconclusive means response in the unintended direction; inactive means score below 0.9.

Tests used:
[1] = TOX21_p53_BLA_p4_viability: Viability Assessment in the Tox21 HCT-116 p53 Agonism Beta-lactamase Assay, Phase 4 (AID 2283597);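 further: hits lower the luminescence signal meaning cytotoxicity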
Method in brief: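 HCT116 p53-bla cells (4000/well) rested 5 h at 37C, then received compounds in DMSO (217-fold dilution) for 16 h at 37C, 5% CO2. CellTiter-Glo was added after the CCF4-AM read, and luminescence was read after 30 min at room temperature.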

[2] = biological target: Cellular tumor antigen p53 (Homo sapiens) (UniProt P04637); assay: TOX21_p53_BLA_p5_ratio: Tox21 HCT-116 p53 Agonism Beta-lactamase Assay, Ratio, Phase 5 (AID 2283599)
Method in brief: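 HCT-116 cells carrying a p53-inducible beta-lactamase reporter were seeded at 4000 cells/well and dosed after 5 h with compound in DMSO (217-fold dilution). After 16 h at 37C, CCF4-AM substrate was added for 2 h, and the 460/530 nm emission ratio was scored as gain-of-signal versus DMSO.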

[3] = TOX21_p53_BLA_p5_viability: Viability Assessment in the Tox21 HCT-116 p53 Agonism Beta-lactamase Assay, Phase 5 (AID 2283600)
Method in brief: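 Cells were plated at 4000/well, rested 5 h at 37C, then given compounds in DMSO (217-fold dilution) for 16 h at 37C, 5% CO2. Following the CCF4-AM beta-lactamase read, CellTiter-Glo was added and luminescence was read after 30 min at room temperature.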

[4] = biological target: Cellular tumor antigen p53 (Homo sapiens) (UniProt P04637); assay: TOX21_p53_BLA_p4_ratio: Tox21 HCT-116 p53 Agonism Beta-lactamase Assay, Ratio, Phase 4 (AID 2283601)
Method in brief: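 HCT116 cells carrying an inducible beta-lactamase reporter were plated at 4000 cells/well, rested 5 h, then exposed to compounds in DMSO (217-fold dilution) for 16 h at 37C. CCF4-AM substrate was loaded 2 h at room temperature; 460/530 nm emission ratio scored gain-of-signal versus DMSO.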

[5] = Tanguay_ZF_120hpf_MORT_legacy: (Legacy) Oregon State University Tanguay Lab 120 Hour Post-fertilization zebrafish Assay for Mortality (AID 2283633);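 on AC50: fitted as increase in binary mortality versus DMSO negative control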
Method in brief: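 Dechorionated Tropical 5D wild-type zebrafish embryos, one per well from 6 hpf, were statically exposed at 28C in the dark until 120 hpf (0.64% DMSO final). Mortality was scored as present/absent by brightfield microscopy, fitted positively versus DMSO.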

[6] = Tanguay_ZF_120hpf_YSE_legacy: (Legacy) Oregon State University Tanguay Lab 120 Hour Post-fertilization zebrafish Assay for Yolk Sac Edema (AID 2283634);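 on AC50: actives raise the incidence of yolk sac edema above the DMSO baseline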
Method in brief: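 Tropical 5D wild-type embryos, dechorionated with pronase at 4 hpf, were exposed singly from 6 hpf to 120 hpf under static, sealed, dark conditions at 28C with 0.64% DMSO final. Yolk sac edema was scored present/absent by brightfield microscopy.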

[7] = Tanguay_ZF_120hpf_AXIS_legacy: (Legacy) Oregon State University Tanguay Lab 120 Hour Post-fertilization zebrafish Assay for Body Axis Malformation (AID 2283635);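 on AC50: potency for an increased fraction of larvae scored with body axis malformation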
Method in brief: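 Tropical 5D wild-type zebrafish embryos, dechorionated with pronase at 4 hpf, were placed singly in wells at 6 hpf and exposed statically to test chemical (0.64% DMSO final) at 28C until 120 hpf, then scored by brightfield for body axis defects.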

[8] = Tanguay_ZF_120hpf_EYE_legacy: (Legacy) Oregon State University Tanguay Lab 120 Hour Post-fertilization zebrafish Assay for Eye Malformation (AID 2283636);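 further: binary presence or absence of eye malformation scored by brightfield in 120 hpf larvae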
Method in brief: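 Dechorionated wild-type Tropical 5D zebrafish embryos were exposed statically from 6 hpf, one per well, to 120 hpf at 28C in sealed, foil-covered plates with 0.64% DMSO. Eye malformation was scored present/absent by brightfield microscopy against DMSO controls.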

[9] = Tanguay_ZF_120hpf_SNOU_legacy: (Legacy) Oregon State University Tanguay Lab 120 Hour Post-fertilization zebrafish Assay for Snout Malformation (AID 2283637)
Method in brief: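 Tropical 5D wild-type zebrafish embryos, dechorionated with pronase at 4 hpf, were exposed singly from 6 hpf to 120 hpf statically at 28C in 0.64% DMSO. Snout malformation was scored present/absent by brightfield microscopy, fitted against DMSO.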

[10] = Tanguay_ZF_120hpf_JAW_legacy: (Legacy) Oregon State University Tanguay Lab 120 Hour Post-fertilization zebrafish Assay for Jaw Malformation (AID 2283638);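 on AC50: active means more embryos with jaw malformation than DMSO controls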
Method in brief: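 Tropical 5D wild-type embryos, dechorionated with pronase at 4 hpf, were placed singly per well at 6 hpf and statically exposed at 28C until 120 hpf (0.64% DMSO final). Jaw malformation scored as present/absent by brightfield microscopy at 120 hpf, analyzed relative to DMSO.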

Measured: AC50

Chain of Cellular tumor antigen p53 (Homo sapiens) (P04637 whole entry, looked up): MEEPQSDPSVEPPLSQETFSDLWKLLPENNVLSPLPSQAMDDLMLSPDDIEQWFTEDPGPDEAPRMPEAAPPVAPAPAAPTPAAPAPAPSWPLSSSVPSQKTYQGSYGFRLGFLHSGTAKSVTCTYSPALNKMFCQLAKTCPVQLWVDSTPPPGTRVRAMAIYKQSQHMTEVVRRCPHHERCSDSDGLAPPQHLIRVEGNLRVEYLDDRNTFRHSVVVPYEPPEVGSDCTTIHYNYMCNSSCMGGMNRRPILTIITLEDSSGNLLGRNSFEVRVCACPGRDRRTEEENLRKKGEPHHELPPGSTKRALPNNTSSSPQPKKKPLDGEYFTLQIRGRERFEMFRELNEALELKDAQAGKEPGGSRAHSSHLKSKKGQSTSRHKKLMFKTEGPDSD

ClC1=C(Cl)[C@]2(Cl)[C@@H]3[C@H]4C[C@H]([C@@H]5O[C@H]45)[C@@H]3[C@@]1(Cl)C2(Cl)Cl
active: [6] 72 µM | [7] 45.4 µM
inactive: all other assays above

CCCCCCCCCc1ccc(O)cc1
not listed: [7]
inactive: all other assays above

CC(C)C(=O)OCC(C)(C)C(OC(=O)C(C)C)C(C)C (centres undefined)
active: [5] 26.2 µM | [10] 41.6 µM
not listed: [7]
inactive: all other assays above

Cc1ccc(O)c(C)c1
not listed: [7]
inactive: all other assays above

CCCCCCCCCC[N+](C)(C)CCCCCCCCCC
inactive: [6] | [8] | [9] | [10]
active: [1] 23.4 µM and 21.1 µM | [2] 72.9 µM and 39.8 µM | [3] 23 µM | [4] 26.8 µM and 35 µM | [5] 13.6 µM

CO/C=C(/C(=O)OC)c1ccccc1COc1cccc(C(F)(F)F)n1
inactive: [1] | [3] | [5]
active: [2] 4.18 µM | [4] 5.53 µM | [6] 4.88 µM | [7] 6.06 µM | [8] 3.83 µM | [9] 2.99 µM | [10] 2.66 µM

Cc1cc(-c2ccc(N)c(C)c2)ccc1N
inactive: [1] | [2] | [3] | [4] | [5] | [6] | [8] | [9] | [10]
active: [4] 70.7 µM

CC(c1ccc(O)cc1)(c1ccc(O)cc1)c1ccc(O)cc1
active: [4] 80.8 µM
inactive: all other assays above

O=C(O)C(F)(F)C(F)(F)C(F)(F)C(F)(F)C(F)(F)C(F)(F)C(F)(F)C(F)(F)F
active: [1] 46.1 µM | [2] 82.9 µM
not listed: [7]
inactive: all other assays above

CCC(C)(c1ccc(O)cc1)c1ccc(O)cc1
inactive: [1] | [2] | [3]
active: [1] 77.1 µM | [2] 75.7 µM | [4] 84.6 µM and 82.3 µM | [5] 36.9 µM | [6] 41 µM | [8] 46.2 µM | [9] 46.2 µM | [10] 47.3 µM

c1cc2ccc3cccc4ccc(c1)c2c34
not listed: [7] | [10]
inactive: all other assays above

CC(C)(O)C(=O)Nc1ccc([N+](=O)[O-])c(C(F)(F)F)c1
active: [8] 21.7 µM | [9] 7.43 µM | [10] 23.1 µM
not listed: [7]
inactive: all other assays above

ClC1=C(Cl)[C@]2(Cl)[C@@H]3[C@@H]4C[C@@H]([C@H]5O[C@@H]45)[C@@H]3[C@@]1(Cl)C2(Cl)Cl
not listed: [7] | [10]
inactive: all other assays above

Nc1ccc(-c2ccc(N)cc2)cc1
not listed: [7]
inactive: all other assays above

O=C(NC(=O)c1c(F)cccc1F)Nc1cc(Cl)c(OC(F)(F)C(F)F)c(Cl)c1
not listed: [7]
inactive: all other assays above

O=C(N[C@H]1CN2CCC1CC2)c1cc2ccoc2cn1
not listed: [7]
inactive: all other assays above

CCOC(=O)C(O)(c1ccc(Cl)cc1)c1ccc(Cl)cc1
active: [1] 59.7 µM and 25.1 µM | [2] 80.1 µM and 66.1 µM | [3] 81.7 µM and 24.7 µM | [4] 68.6 µM and 60.8 µM
not listed: [7]
inactive: all other assays above

COS(=O)(=O)OC
inactive: all assays above

CC(C)(c1ccccc1)c1ccc(O)cc1
inactive: [2] | [3] | [8]
active: [1] 71 µM and 65.8 µM | [2] 73.1 µM | [4] 81.7 µM and 70.4 µM | [5] 19.1 µM

Clc1ccc(C(c2ccccc2Cl)C(Cl)(Cl)Cl)cc1 (centres undefined)
active: [1] 30.2 µM and 62.2 µM | [2] 72.8 µM | [3] 72.2 µM | [4] 48.7 µM and 76.4 µM
inactive: [2] | [3] | [5] | [6] | [9]

NS(=O)(=O)C(F)(F)C(F)(F)C(F)(F)C(F)(F)C(F)(F)C(F)(F)C(F)(F)C(F)(F)F
active: [2] 82.3 µM | [3] 46.1 µM | [5] 24.9 µM
not listed: [7]
inactive: all other assays above

Oc1c(Cl)c(Cl)c(Cl)c(Cl)c1Cl
inactive: [1] | [2] | [3] | [6] | [7] | [8] | [9] | [10]
active: [2] 8.02 µM | [4] 11.1 µM and 2.43 µM | [5] 0.801 µM

OCC(O)CO
inactive: [1] | [2] | [3] | [4]

ClC1=C(Cl)[C@]2(Cl)[C@@H]3[C@@H](Cl)[C@H]4O[C@H]4[C@@H]3C1(Cl)C2(Cl)Cl
active: [1] 65.1 µM | [4] 72.3 µM
inactive: all other assays above

C=CC(=O)NCNC(=O)C=C
inactive: all assays above

CN(C)CCO
not listed: [7]
inactive: all other assays above

CCC(C)c1cc([N+](=O)[O-])cc([N+](=O)[O-])c1O (centres undefined)
active: [2] 3.4 µM | [4] 4.83 µM | [5] 0.462 µM
not listed: [7]
inactive: all other assays above

O=NN(c1ccccc1)c1ccccc1
inactive: all assays above

Cc1cccc([N+](=O)[O-])c1
not listed: [7]
inactive: all other assays above
